Results as given in PubChem BioAssay AID624132 (Broad Institute, 2012).
Hit rate of the full screen: of about 1,600 compounds, about 1,500 (94%) were called active. So high a share suggests a set chosen from earlier hits. Only a sample is shown. Results with a measured potency or affinity are listed apart. Records with an inconclusive call do not appear.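 The calls were made as follows: active = signal drop with fitted half-maximal concentration at most twice the top valid dose for that sample; inconclusive = flat fit between 30 and 70% inhibition, or poor curve fit; inactive = the rest.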

Experiment: reduction of Shn3 3'UTR-driven luciferase in osteoblasts – cell-based, Clone20 osteoblasts, firefly luciferase, cherry-picked, dose response (AID 624132)
Details: Clone20 osteoblast Shn3 3'UTR firefly luciferase, 24 h; series mostly up to 35 µM; activity change, negative = inhibition: at the top concentration

Activity change, negative = inhibition, inactive:
CC(Cc1cccs1)NC(=O)Nc1ccc(F)cc1 (stereo not given) -3.91%, CCN1C(=O)[C@H]2[C@@H](c3ccc(-c4ccc(OC)cc4)cc3)N3CCC[C@@]3(C(=O)OC)[C@H]2C1=O -16.5%, COc1ccc(N(C)C(=O)c2ccc3snnc3c2)cc1 -3.31%, CC(=O)N1N=C(c2ccccc2)OC1c1ccc([N+](=O)[O-])s1 (stereo not given) -37.6%, Fc1ccccc1N1CCN(Cc2nc(-c3ccccc3)no2)CC1 24.1%, O=C(COC(=O)/C=C/c1ccc(OC(F)F)cc1)Nc1ccc2[nH]c(=O)[nH]c2c1 -5.42%, CCOc1ccc(NS(=O)(=O)c2cc(C(=O)NCCN3CCOCC3)ccc2C)cc1 11.4%, COCc1nn2c(N)c(C#N)cnc2c1-c1ccccc1 11.5%, NC(=O)NC(CC(=O)NCCc1ccccn1)c1ccccc1Cl (stereo not given) 2.62%, CCOC(=O)c1[nH]c(C)c(/C(O)=C2\C(=O)C(=O)N(CCCN3CCOCC3)C2c2cccs2)c1C (stereo not given) 29.2%, Cc1cc(-n2c(C)cc(C(=O)CSc3nncn3C)c2C)no1 21.8%, CSCCC(NC(=O)c1ccccc1)C(=O)OCC(=O)N(C)CCC#N (stereo not given) 5.19% [at 8 µM], COc1ccc(C(=O)OCC(=O)Nc2ccc3[nH]c(=O)[nH]c3c2)cc1 6.22%, Cc1csc(=O)n1CCC(=O)N(C)Cc1c(F)cccc1Cl 6.18%, COc1ccc(C(=O)OCC(=O)Nc2ncc([N+](=O)[O-])s2)cc1OC 21.4%, CCCOc1ccc2oc(=O)c3c(c2c1)CCCN3C(=O)CN1CCN(c2ncccn2)CC1 125%, OC(c1ccccc1)C(O)C(c1ccccc1)N1CCCCC1 (stereo not given) -2.22%, COc1ccc(N2C(=O)C(CC(=O)Nc3ccccc3)N(Cc3ccc(OC)c(OC)c3)C2=O)cc1 (stereo not given) 7.36%, CSc1cccc(NC(=O)N2CCCC(CNS(=O)(=O)Cc3ccccc3)C2)c1 (stereo not given) -20.4%, CCn1cc(CNCc2cn(-c3ccccc3C)nc2-c2ccc(OC)c(F)c2)cn1 -3.08%, CC(C)(C)N(Cc1ccccc1)C(=O)COC(=O)CCc1c[nH]c2ccccc12 -6.52%, Oc1c(C(c2cccs2)N2CCC3(CC2)OCCO3)sc2ncnn12 (stereo not given) -5.82%, COc1ccc(S(=O)(=O)NCCC(=O)OCC(=O)NC2CC2)cc1 79.6%, CC1=NN(c2cccc([N+](=O)[O-])c2)C(=O)C1 4.22%, CN=C1c2cc3cc(OC)ccc3n2CCN1Cc1ccccc1 -18.3%, Cc1noc(C)c1COC(=O)[C@@H](NC(=O)c1ccccc1)C(C)C -11.5%, CCCCC[C@H]1CN(Cc2ccc(OC)cc2)C(=O)[C@@H]1CC(=O)NCc1ccccc1 -56.9%, Cc1ccc(NC(=O)CN(C)C(=O)COc2cc(F)ccc2[N+](=O)[O-])cc1 -9.91%, Cc1cc(C)cc(C(=O)NCC(=O)OCC(=O)NCC(F)(F)F)c1 11.4%, Nc1c(Br)cc2c(c1Br)C(O)c1ccccc1-2 (stereo not given) 27.3%, O=C(CSc1nnc(Nc2ccccc2)s1)NC1CCS(=O)(=O)C1 (stereo not given) 16.4%, CN(C(=O)CSc1nc(-c2cccs2)nc2ccccc12)C1CCS(=O)(=O)C1 (stereo not given) -7.83%, CN(CC(=O)NCc1ccc2c(c1)OCO2)S(=O)(=O)c1ccc(Br)s1 -3.96%, Cn1cccc1Cc1nnc(SCC(=O)NCCc2ccccc2)n1-c1ccc(F)cc1 -16.1%, O=C(NC(NC(=S)Nc1c(Cl)cc(Cl)cc1Cl)C(Cl)(Cl)Cl)OCc1ccccc1 (stereo not given) -68.3%, COc1ccc(-c2nnn(CC(=O)Nc3ccc4c(c3)OCCO4)n2)cc1OC -6.19%, O=C(CSc1nc(C(F)(F)F)cc(=O)[nH]1)N1CCCC1 -20.5%, Cc1nc2ncnn2c(C)c1Cc1cccc(F)c1 -14.1%, CCOC(=O)C1CCN(C(=O)C(C)N(c2ccc(Oc3ccccc3)cc2)S(C)(=O)=O)CC1 (stereo not given) -14.2%, CCOc1ccc(Br)cc1C1=CC(=O)C[C@H](c2ccc(OC)cc2)C1 -22.4%, COc1ccccc1-n1ccnc(SCC(=O)NCc2ccccc2Cl)c1=O -16.1%, Cc1ccc(NC(=O)NCCCN2CCOCC2)cc1 12.6%, Nc1cc(=O)[nH]c(SCC(=O)Nc2cccc([N+](=O)[O-])c2)n1 10.6%, CCOC(=O)C1=C(C)N(CCCC(=O)O)C(=O)NC1c1ccc2ccccc2c1 (stereo not given) 6.64%, CCc1c(O)nc(SCC(=O)Nc2ccccc2)n(-c2ccccc2)c1=O 15.3%, O=C(CN1C(=O)C2CCCCC2C1=O)NC1CCCc2ccccc21 (stereo not given) 8.86%, Cc1cc(Sc2ccc([N+](=O)[O-])cn2)ccc1Br 22%, Cc1ccc(S(=O)(=O)N2CCCCC2)cc1NS(=O)(=O)c1ccccc1F -79.1%, O=c1c2ccccc2c(C=Nc2ccccc2O)c(O)n1-c1nccs1 -5.72%, COc1ccccc1-n1c(SCC(=O)Nc2cc(C)on2)nc2c(c1=O)SCC2 -19.3%, O=S(=O)(c1ccc(Cl)cc1)n1ccc2cccnc21 -26.5%, O=C(NCCCn1ccnc1)C(=O)NCC1OCCCN1S(=O)(=O)c1ccccc1 (stereo not given) 3.7%, O=C(NCCNC(=O)Oc1cccc2ccccc12)Oc1cccc2ccccc12 48.5%, O=C(CSc1nc2ncc(Cl)cc2[nH]1)N1CCOCC1 17.4%, C[C@@H]1CC=C[C@H]2[C@H]1C(=O)N(Cc1ccccc1)[C@H]2c1cccc([N+](=O)[O-])c1 -18.7%, CC(=O)Nc1sc2c(c1-c1nc3ccccc3s1)CCN(C(C)C)C2 -66.9%, COc1cc(C(=O)OCC(=O)NC2CCCCCC2)ccc1OCC(C)C -25.6%, Cc1ccc(NC(=O)C2CCCN(S(=O)(=O)c3c(C)noc3C)C2)cc1 (stereo not given) 59.3%, CCO[C@@H]1OC(C(=O)NC2CC2)=C[C@H](c2coc3ccccc3c2=O)[C@H]1CCCO 0.737%, O=C(Nc1cccc(S(=O)(=O)NC2=NCCC2)c1)C1CC(=O)N(c2ccc3c(c2)OCCO3)C1 (stereo not given) 0.562%, CCOC(=O)CNC(=O)C1(NC(=O)CNC(=O)OCc2ccccc2)CCCC1 38.8%, O=C(NNc1ccccc1)C(=O)NNS(=O)(=O)c1ccc(CCCl)cc1 -0.537%, Cc1ccc(C(=O)N2CCN(C)CC2)cc1S(=O)(=O)N1CCCCCC1 -10.2%, CCN(CC)S(=O)(=O)c1ccc(N(C)Cc2cccc(OC)c2OC)nc1 -35.1%, Cc1cc(C(=O)Cn2cnc3cc(F)ccc3c2=O)c(C)n1C1CC1 -59.4%, COc1ccc(S(=O)(=O)N2CCOCC2)cc1NC(=O)COC(=O)CC1CC2CCC1C2 (stereo not given) -38%, COc1cc(OC)cc(C(=O)OCC(=O)Nc2ccc(F)cc2F)c1 -2.85%, Fc1ccccc1N=C1NN=C(c2ccccc2)CS1 -45%, Nc1nc(=S)[nH]c2c1C1(CCCCC1)Cc1ccccc1-2 15.5%, CCCCCCC#Cc1ccc2c(c1)COc1c3ccccc3nn1-2 57%, O=C1N/C(=C/c2ccc(N3CCOCC3)o2)C(=O)N1c1ccccc1 38.1%, Cc1ccccc1N/C(=N/S(=O)(=O)c1ccccc1)c1ccc(F)cc1 -1.16%, C[C@@H]1CN([C@H](C)CO)C(=O)CCCn2nncc2CO[C@H]1CN(C)S(=O)(=O)c1ccc2c(c1)OCCCO2 -2.03%, C[C@@H]1CN([C@H](C)CO)C(=O)c2cc(Br)cnc2O[C@H]1CN(C)C(=O)Cc1ccncc1 -2.88%, Cc1cc(C)n(-c2cc(-n3nc(C)cc3C)ncn2)n1 -6.51%, OCCNc1nc(Nc2ccc(Cl)cc2)nc(N2CCCC2)n1 -42.6%, COc1c(C)cc(C(=O)C2CCCN(C(=O)c3cccc(-n4cccn4)c3)C2)cc1C (stereo not given) -0.537%, CC1CCN(C(=O)c2ccc(N3C(=O)C4CCC(C)CC4C3=O)cc2)CC1 (stereo not given) 12%, O=C(Cc1ccccc1)NCCS(=O)c1ccc(Cl)cc1 (stereo not given) 12.2%, CSc1nnc(-c2ccco2)n1-c1ccccc1 -27%, CCn1nnc2cc(C(=O)Nc3cc(Cl)ccc3C)ccc21 7.36%, O=C(CSc1nc2[nH]ncc2c(=O)[nH]1)Nc1ccccc1C(F)(F)F 3.2%, CC(C)c1c(O)c2c(n(-c3ccccc3)c1=O)CCCC2 -1.82%, Cc1ccc(C(=O)Nc2ccc3c(c2)C(=O)N(CC2CCCO2)C3=O)cc1 (stereo not given) 43.8%, O=C(CCS(=O)(=O)c1ccccc1)Nc1nc2c(s1)CCCC2 25.6%
